In PubChem BioAssay AID912 (National Center for Advancing Translational Sciences (NCATS), 2007):
“And” between values parts separate entries of the source, which are not always exact repeats. Equal entries are not always repeated. The whole screen tested about 70,000 compounds, of which about 470 (0.67%) were called active. A call without a number means that no potency is given here. About 18% were inconclusive and are not listed. This is one part of a sample in which actives are shown more often than they occur. Unmarked numbers belong to inactive results. The call rests on the fitted dose curve.

Experiment: qHTS Assay for Anthrax Lethal Toxin Internalization; further: nearly all actives have a fitted effect of over 50% in size
Conditions: Cells, FRET ratio (460/530); series mostly up to 40 µM
Potency means the concentration at half of the fitted maximal effect.

Row | Structure (SMILES) | activity change, negative = inhibition | Potency
1 | CCOC(=O)N1CCC(NC(=O)COc2cc(=O)n(C)c3ccccc23)CC1 | inactive | 
2 | COc1ccc2[nH]cc(CCNc3ncnc4ccc(-c5ccccc5CN(C)C)cc34)c2c1 | inactive | 
3 | CSc1nnc2c(n1)OC(c1cn(C)c3ccccc13)N(C(C)=O)c1ccccc1-2 (stereo not drawn) | inactive | 
4 | Cn1c(C(=O)NCCN2CCc3ccccc3C2)cc2c(=O)[nH]c3ccccc3c21 | inactive | 
5 | COc1ccc(C(=O)N2CCC3(CCCN(C(c4ccccc4)c4ccccc4)C3)CC2)cc1 | inactive | 
6 | O=C1[C@H]2[C@H]3[C@H](O)[C@H](O)C/C(=N/OCc4ccccc4)[C@H]3CC[C@@H]2C(=O)N1Cc1ccccc1 | 0.866% [at 1.6 µM] | 
7 | CCCCC(CC)CN (stereo not drawn) | inactive | 
8 | CN(C)CCCn1c2ccccc2c2cnccc21 | -25.7% [at 8 µM] | 
9 | CCOC(=O)Cn1c(CN(Cc2ccccc2)Cc2ccccc2)nc2c1c(=O)[nH]c(=O)n2C | inactive | 
10 | COC(=O)[C@@H]1CC[C@H](C)[C@@H](c2ccc(C)cc2)N1C(=O)c1ccc(/C=N\OC[C@@H](O)COCc2ccco2)cc1 | 12.1% [at 8 µM] | 
11 | Brc1cc(Br)c(Oc2cc(Br)c(Br)cc2Br)cc1Br |  | 1 µM (active)
12 | O=C(O)CS(=O)c1ccc2c3c(cccc13)C(=O)c1ccccc1-2 (stereo not drawn) | 1.15% [at 8 µM] | 
13 | CC(C)CSC[C@@H]1O[C@H](n2cnc3c(N)nccc32)[C@H](O)[C@@H]1O | -14.1% [at 8 µM] | 
14 | CC(=O)OCC1OC(C#Cc2ccccc2Cl)C=CC1OC(C)=O (stereo not drawn) | -7.54% [at 8 µM] | 
15 | O=C(O)c1nccnc1C(=O)Nc1ccc(Br)cn1 | inactive | 
16 | O=C(O)c1ccc(C(=O)O)c2c(C(=O)O)ccc(C(=O)O)c12 | -1.24% [at 8 µM] | 
17 | Cc1cccc(Br)c1 | inactive | 
18 | COc1ccc2nccc(C(=O)O)c2c1 | -6.5% [at 3.58 µM] | 
19 | O=S(=O)(O)c1ccc(O)c2ncccc12.O=S(=O)(O)c1ccc(O)c2ncccc12.[Zn] | -0.63% [at 8 µM] | 
20 | COc1cccc([C@H]2Oc3ccc(OC)cc3/C(=N\OCC[C@@H]3C=C[C@H](OC(C)=O)[C@H](COC(C)=O)O3)[C@@H]2O)c1 | -2.18% [at 8 µM] | 
21 | CCN1CCCC1CNC(=O)c1cc2c(=O)n(C)c3ccccc3c2n1C (stereo not drawn) |  | 10 µM (active)

Row | Structure (SMILES) | activity change, negative = inhibition | Potency
22 | COC(=O)[C@@H]1CC[C@H](C)[C@@H](c2ccc(C)cc2)N1C(=O)c1ccc(/C=N\O[C@@H](C)c2cn([C@H](CO)Cc3ccccc3)nn2)cc1 | 5.23% [at 8 µM] | 
23 | CCOC(=O)N/N=C1/C[C@@H](O)[C@@H](O)[C@@H]2[C@@H]3C(=O)N(CC)C(=O)[C@H]3CC[C@H]12 | 4.77% [at 8 µM] | 
24 | CC(C)C[C@@H](CC(=O)N[C@@H](CCC(=O)O)CC(=O)O)NC(=O)[C@@H]1CCCC[C@H]1NC(=O)C[C@@H](NC(=O)C[C@H](CO)NC(=O)[C@@H]1CCCC[C@H]1N)C(C)C | inactive | 
25 | CN(Cc1ccco1)c1ncncc1-c1ccoc1 | inactive | 
26 | COC(=O)[C@H]1C[C@@H]1[C@H](NC(=O)Oc1ccc(F)cc1)c1ccccc1 | inactive | 
27 | O=C(O)C1CCCN(S(=O)(=O)c2cccc3cccnc23)C1 (stereo not drawn) | inactive | 
28 | CN1CCc2nc(-c3ccccc3)c(-c3ccccc3)cc2C1 | -6.08% [at 8 µM] | 
29 | CC1(C)Cc2ccccc2-c2nc(CN3CCOCC3)[nH]c(=O)c21 | inactive | 
30 | COC(=O)[C@@]1(C)C=C[C@@H](Cc2ccccc2)N1C(C)=O | inactive | 
31 | CCOC(=O)C1CCc2nc3ccccc3c(=O)n21 (stereo not drawn) | inactive | 
32 | CNC(=O)C1(C)C=CC2(CCCCC2)N1C(C)=O (stereo not drawn) | inactive | 
33 | CCNCCCNCCCNCCCNCC | inactive | 
34 | CCOc1ccc(/C(O)=C2/C(=O)C(=O)N(Cc3cccnc3)C2c2ccc(N(C)C)cc2)c(C)c1 (stereo not drawn) | inactive | 
35 | COCCNC(=O)COc1ccc(C)c(C)c1 | inactive | 
36 | CCC[C@@H]1C[C@@]1(CCC)[C@@H](NC(=O)c1ccccc1)c1ccc(C(=O)OC)cc1 | inactive | 
37 | COc1ccc(Br)c2c1C[C@H](C(=O)O)CC2 | -10.3% [at 8 µM] | 
38 | COC(=O)C1(C)C=CC2(CCCCC2)N1C(C)=O (stereo not drawn) | inactive | 
39 | O=P(c1cccs1)(c1cccs1)c1cccs1 | inactive | 
40 | CC(C)(O)/C=C\C(=O)[C@](C)(O)[C@H]1[C@H](O)C[C@]2(C)[C@@H]3CC=C4[C@@H](C=C(O)C(=O)C4(C)C)[C@]3(C)C(=O)C[C@@]12C |  | 0.0316 µM (active)
41 | O=C(CC(Cc1ccccc1)C(=O)O)NCCc1ccc2c(c1)OCO2 (stereo not drawn) | inactive | 
42 | COC(=O)C1=C(C)N(Cc2ccccc2)C2=C3C(=O)N(c4ccccc4)C(=O)C3[C@@](O)(C(=O)OC)C(=O)N2C1c1ccccc1 (stereo partly drawn) | -8.4% [at 8 µM] and -8.22% [at 8 µM] | 

Row | Structure (SMILES) | activity change, negative = inhibition | Potency
43 | COc1ccc(NC(=O)C2CCCN(S(=O)(=O)c3cccc4cccnc34)C2)cc1OC (stereo not drawn) | inactive | 
44 | c1ccc2c(c1)[I+]c1ccccc1-2 |  | 15.8 µM (active)
45 | COC(=O)C1(C)C=CCN1C(=O)c1ccccc1 (stereo not drawn) | inactive | 
46 | CSc1nc2ccc(S(=O)(=O)N3CCc4ccccc43)cc2s1 | inactive | 
47 | CO/N=C\[C@@H](C)[C@H](OCc1ccccc1)C(C)C | 1.89% [at 1.6 µM] | 
48 | C=C(C)C1CC=C(C)C(O)C1 (stereo not drawn) | inactive | 
49 | CC1=C(C(=O)OCc2ccccc2)C(c2ccc(C(F)(F)F)cc2)NC(=O)N1CCCCCC(=O)O (stereo not drawn) | inactive | 
50 | O=C(CSC1=Nc2ccccc2C2=NC(c3ccccc3)C(=O)N12)NCC1CCCO1 (stereo not drawn) | inactive | 
51 | CCCN(C/C=C\I)[C@@H]1CCc2cccc(O)c2C1 | inactive | 
52 | CN(CCCNC(=O)CN1C(=O)CC(C)(C)S(=O)(=O)c2ccccc21)C1CCCCC1 | inactive | 
53 | CC(C)(C)NCC[C@@H](O)c1cc(C(F)(F)F)nc2c(C(F)(F)F)cccc12 | -2.37% [at 8 µM] | 
54 | COCCn1c(=O)c(-c2cccs2)nc2cncnc21 | inactive | 
55 | N#CCCn1c(=O)c(-c2cc(F)cc(F)c2)nc2cnc(Oc3ccccc3)nc21 | inactive | 
56 | CC(C)C[C@@H](CC(=O)N[C@@H](CCC(=O)O)CC(=O)O)NC(=O)[C@@H]1CCCC[C@H]1NC(=O)C[C@@H](NC(=O)C[C@H](Cc1c[nH]c2ccccc12)NC(=O)[C@@H]1CCCC[C@H]1N)C(C)C | inactive | 
57 | CCCCC[C@H](O)CCCC(=O)O | inactive | 
58 | OCCCNCc1ccccn1 | 9.72% [at 8 µM] | 
59 | COc1cccc(-c2cc(NCCc3c[nH]c4ccc(OC)cc34)ncn2)c1 |  | 10 µM (active)
60 | Cc1c(C)c2c(c(C)c1O)CC[C@@](C)(CN1CCN(c3cc(N4CCCC4)nc(N4CCCC4)n3)CC1)O2 | inactive | 
61 | C1CCC2OC2C1 (stereo not drawn) | inactive | 
62 | COC(=O)c1ccc(C(NC(=O)OCc2ccccc2)/C(C)=C/[C@@H](C)C(=O)NCc2cc(C)on2)cc1 (stereo partly drawn) | inactive | 
63 | N#Cc1nc(-c2ccc(OCc3ccccc3)cc2)oc1NCCCN1CCOCC1 |  | 12.6 µM (active)

Row | Structure (SMILES) | activity change, negative = inhibition | Potency
64 | Cc1ccc(S(=O)(=O)NC(=O)NN2C[C@H]3CCC[C@@H]3C2)cc1 | -1.11% [at 3.58 µM] | 
65 | CCCn1c(-c2ccc(F)cc2)nc2c(NCC3CCCN3CC)nc(C)nc21 (stereo not drawn) | inactive | 
66 | Nc1cc(OC(=O)c2ccccc2Br)nn1S(=O)(=O)c1ccccc1 |  | 10 µM (active)
67 | CC1(C)OC(C(O)(c2ccccc2)c2ccccc2)C(C(O)(c2ccccc2)c2ccccc2)O1 (stereo not drawn) | -5.79% [at 8 µM] | 
68 | CO[C@H]1COC(=O)CCC[C@@H](C)[C@H](OC)COC(=O)[C@@H](C)NC(=O)C/C=C\[C@@H]1C | -7.25% [at 8 µM] | 
69 | NS(=O)(=O)c1cc(C(=O)O)c(Cl)c([N+](=O)[O-])c1Cl | -7.65% [at 8 µM] | 
70 | CCCCCCCCCCCC(=O)O | inactive | 
71 | COCCn1c(=O)c(-c2cc(F)cc(F)c2)nc2cncnc21 | inactive | 
72 | CC(=O)/C(C)=N\O | inactive | 
73 | O=NO | inactive | 
74 | CC(N)=NCc1cccc(CN)c1 | inactive | 
75 | C[C@@H](c1ccccc1)N1C(=O)[C@H]2[C@H]3[C@H](O)[C@H](O)C/C(=N/OC[C@@H](O)COCc4ccco4)[C@@H]3CC[C@@H]2C1=O | 0.141% [at 8 µM] | 
76 | C=CCOC(=O)COCCC(C)C | inactive | 
77 | CC(=O)N1CCC2(CCCN(Cc3ccccc3)C2)CC1 | inactive | 
78 | C[C@@H]1/C=C\CC(=O)OC[C@H]2O[C@@H](C=C[C@@H]2O)[C@H](C)/C=C\CC(=O)OC[C@H]2O[C@H]1C=C[C@@H]2O | 0.461% [at 0.32 µM] | 
79 | C/C=C1\C(=O)C[C@@H]2[C@@H]3CCC4=CC(=O)CC[C@@]4(C)[C@H]3CC[C@@]12C | inactive | 
80 | Nc1ccccc1N | inactive | 
81 | Cc1ccc2oc(=O)ccc2c1 | inactive | 
82 | CC(C)(C)c1ccc(OC2C=CC(C#Cc3ccccc3)OC2CO)cc1 (stereo not drawn) | -3.38% [at 8 µM] | 
83 | C[C@@H]1C[C@H]2[C@@H]3C[C@H](F)C4=CC(=O)C=C[C@@]4(C)[C@]3(F)[C@H](O)C[C@]2(C)[C@@]1(O)C(=O)CO | 2.5% [at 3.58 µM] | 
